For 33 molecules, activity (max response), Potency and activity change, negative = viability loss results are on record in PubChem BioAssay (NCATS).

“And” between values parts separate entries of the source, which are not always exact repeats. Equal values may be shown once. Inconclusive results are not listed. A number with no mark means an inactive call. The source made the active and inactive calls. Calls come from the whole dose curve; as a rule, active = well fitted cell-killing curve with a large enough effect; inconclusive = small, poorly fitted or top-dose-only effect; inactive = flat fitted curve, though single readings scatter.

Assay [1] can be described thus: Cellular viability qHTS for adrenocortical cancer (ACC) cell line SW-13 (AID 1963989).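 For activity (max response): cells grown in serum-free medium with ITS supplement; % is set by controls: 0 for no effect and ±100 for the full control effect.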 Note: nearly all actives have a fitted effect of over 65% in size. The conditions noted are these: SW-13 ACC cells viability, CellTiter-Glo, 48 h; activity (max response): stronger effect = lower value. The method in brief:
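Here, serum-free SW-13 cultures were dosed up to 46 uM. Following 48 h, ATP-dependent luminescence (CellTiter-Glo) reported viable cells, and logistic modeling produced IC50 values.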
(In general: qHTS replaces the single test concentration by a dilution series.)

A short description of assay [2]: Cellular viability qHTS for adrenocortical cancer (ACC) cell line NCI-H295R (AID 1963990).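 For activity change, negative = viability loss: 0% = DMSO only wells and -100% = full killing with cytotoxic reference compound.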 Note: nearly all actives have a fitted effect of over 60% in size. The conditions noted are these: CellTiter-Glo ATP luminescence, 48 h; series mostly up to 46.1 µM. The procedure, abridged:
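Viability of NCI-H295R after 48 h of treatment (final up to 46 uM) measured through cellular ATP luminescence.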
Potency is the fitted concentration of half-maximal effect.

As to `Nc1ccc(S(=O)(=O)NC(=O)c2ccccc2)cc1`, in assay [1], the activity (max response) was 4.69%. Further, the Potency entry in assay [2] is “inactive”.
`O=C(Nc1ccccc1)Nc1ccc(-c2ccc(C(=O)[C@@H]3CCC[C@H]3C(=O)O)cc2)cc1`: the activity (max response) in assay [1] is -19.9%. Moreover, in assay [2], the Potency entry was “inactive”.
Take `CC(C)(Oc1ccc(Cl)cc1)C(=O)OCCCOC(=O)C(C)(C)Oc1ccc(Cl)cc1`: the activity (max response) in assay [1] was 0.371%. Besides, in assay [2], the Potency entry was “inactive”.
Consider `CCCC(=O)Nc1ccc(O)c(C(C)=O)c1`, for which the activity (max response) in assay [1] was 10.4%. The Potency result in assay [2] is “inactive”.
In the same order, the values of `C[C@@H]1O[C@@H](O[C@@H]2\C=C/C=C\C=C/C=C\C[C@H](C)OC(=O)/C=C\[C@H]3O[C@@H]3C[C@H](O)C[C@]3(O)C[C@@H](O)[C@@H](C(=O)O)[C@H](C2)O3)[C@H](O)[C@H](N)[C@@H]1O` are 8.59% and “inactive”.
In the same order, the values of `Cc1nnc(C(C)C)n1C1CC2CCC(C1)N2CCC(NC(=O)C1CCC(F)(F)CC1)c1ccccc1` (stereo unspecified) are -4.92% and “inactive”.
For the molecule `Nc1ccc(N=Nc2ccccc2)c(N)n1`, in assay [1], the activity (max response) was -2.95%. For the same molecule, the Potency result in assay [2] is “inactive”.
Consider `C[C@@H]1C[C@H]2[C@@H]3CCC4=CC(=O)C=C[C@]4(C)[C@@]3(F)[C@@H](O)C[C@]2(C)[C@H]1C(=O)CO`, for which the activity (max response) in assay [1] is 1.09%. In assay [2], the Potency entry was “inactive”.
In the case of `O=C(O)Cc1ccc(CCNS(=O)(=O)c2ccc(Cl)cc2)cc1`, in assay [1], the activity (max response) is -0.672%. In assay [2], the Potency entry is “inactive”.
Turning to `COCCCc1sc(-c2ccccc2)nc1C(=O)Nc1ccccc1-c1nc2cc(CN3CCCC3)cnc2s1`, the activity (max response) in assay [1] is -19.6%. The Potency entry in assay [2] was “inactive”.
Taken in the same sequence, the figures for `C[N+]1(C)CCC(OC(=O)C(O)(c2ccccc2)C2CCCC2)C1` (stereo unspecified) were 7.55% and “inactive”.
Consider `NS(=O)(=O)c1cc(C(=O)NN2C[C@H]3[C@H]4CCC(C4)[C@H]3C2)ccc1Cl`, for which, in assay [1], the activity (max response) was -7.57%. The Potency entry in assay [2] was “inactive”.
`Nc1ccc(F)cc1NC(=O)c1ccc(CNC(=O)/C=C/c2cccnc2)cc1`: the Potency was 11.2 µM (active) in assay [1] and 3.55 µM (active) in assay [2].
For `C[C@]1(C(=O)N(CCCC(=O)O)Cc2cccc(Cl)c2)CCN1C(=O)c1csc2ccccc12`, the activity (max response) in assay [1] is -17.4%. In assay [2], the Potency entry was “inactive”.
Regarding `COc1cc(=C2C=c3ccccc3=N2)[nH]/c1=C/c1[nH]c(C)cc1C`, the Potency was 28.2 µM (active) in assay [1] and 7.94 µM (active) in assay [2].
Regarding `CN1CCC(=C2c3ccccc3CCc3cccnc32)CC1`, the activity (max response) in assay [1] is 5.98%. Also, in assay [2], the Potency result is “inactive”.
For `CNC(=O)c1c(C)oc2cc(Oc3ncnc4cc(OC)c(OC)cc34)ccc12`, the activity (max response) in assay [1] was 9.66%. Also, the Potency result in assay [2] was “inactive”.
Regarding `OC1CCC(Oc2cccc3cnc(Nc4ccc5nc[nH]c5c4)nc23)CC1` (stereo unspecified), the Potency is 7.94 µM (active) in assay [1] and 2.51 µM (active) in assay [2].
Turning to `CC(=O)Nc1ccc(C(=O)NC(C)(C)C)cc1`, the activity (max response) in assay [1] is -16.7%. In assay [2], the Potency entry is “inactive”.
Taken in the same sequence, the figures for `CCOC(=O)c1ccc(O)c(O)c1` were -9.67% and “inactive”.
With `CCN(CC)CCOc1ccc(C(O)(Cc2ccc(Cl)cc2)c2ccc(C)cc2)cc1` (stereo unspecified), the Potency in assay [1] is 20.6 µM (active); in assay [2] it was 16.4 µM (active).
`O=C(Nc1ccc2c(c1)CCN(Cc1ncn[nH]1)C2)c1ccccc1-c1ccc(C(F)(F)F)cc1`: in assay [1], the activity (max response) was -15.2%. Moreover, the Potency entry in assay [2] was “inactive”.
In the case of `OC(C#CCN1CCCC1)(c1ccccc1)c1ccccc1`, in assay [1], the activity (max response) was -0.545%. Besides, in assay [2], the Potency result is “inactive”.
With `CS(=O)(=O)Nc1ccc([N+](=O)[O-])cc1Oc1ccccc1`, in assay [1], the activity (max response) was 9.34% and -1.91%. For the same molecule, in assay [2], the Potency result is “inactive”.
Take `CCN(CC)CCNC(=O)COc1ccc(OC)cc1`: the activity (max response) in assay [1] was -8.99%. For the same molecule, the Potency entry in assay [2] was “inactive”.
In the case of `O=C(O)c1ccccc1-c1ccc(/C=c2\sc3nc4cc(Br)cnc4n3c2=O)o1`, the activity (max response) in assay [1] was -2.9%. Besides, the Potency entry in assay [2] was “inactive”.
Taken in the same sequence, the figures for `O=C(OCC(COC(=O)c1cccnc1)(COC(=O)c1cccnc1)COC(=O)c1cccnc1)c1cccnc1` were -1.24% and “inactive”.
`[O-][n+]1ccccc1SSc1cccc[n+]1[O-]`: the Potency was 1.59 µM (active) in assay [1] and 0.0893 µM (active) in assay [2].
With `C#C[C@]1(O)CC[C@H]2[C@@H]3CCc4cc(OC)ccc4[C@H]3CC[C@@]21C`, in assay [1], the activity (max response) is 5.57% and 4.24%. For the same molecule, the Potency entry in assay [2] is “inactive”.
With `CCC[C@H](NC(=O)[C@@H]1[C@H]2CCC[C@H]2CN1C(=O)[C@@H](NC(=O)[C@@H](NC(=O)c1cnccn1)C1CCCCC1)C(C)(C)C)C(=O)C(=O)NC1CC1`, the activity (max response) in assay [1] is -27.4%. In addition, the Potency entry in assay [2] is “inactive”.
Regarding `CN(C)CCNC(=O)COc1c2cccc1Cc1cccc(c1OCC(=O)NCCN(C)C)Cc1cccc(c1OCC(=O)NCCN(C)C)Cc1cccc(c1OCC(=O)NCCN(C)C)C2`, the activity (max response) in assay [1] is 14.5%. Moreover, the activity change, negative = viability loss in assay [2] was 4.99% [at 9.17 µM].
With `Cc1ccc(C(C)C)cc2c(C)ccc1-2`, the activity (max response) in assay [1] is 0.775%. Further, the Potency entry in assay [2] is “inactive”.
In the same order, the values of `COc1cc(-c2cn(C)c(=O)c3cnccc23)c(OC)cc1CN(C)C` are 19.4% and “inactive”.
